Experimental data: paper PMC9928087, “Plasmids manipulate bacterial behaviour through translational regulatory crosstalk”
Changes are numbered by the printed parent chain.

What follows are sequences tested against T1, RsmQ (Pseudomonas fluorescens SBW25 plasmid …, UniProt UPI00015066B5 1-62) (assay: SPR (ReDCaT); HBS-EP+ (10 mM HEPES, 150 mM NaCl, 3 mM EDTA, 0.05% v/v Tween 20, pH 7.4), 20 C, Biacore 8K, ReDCaT SA chip; high values mean tight binding). Conditions: protein: recombinant; tags: C-terminal TEV site + 6xHis; chain copies: 2; ssDNA.
T1 sequence: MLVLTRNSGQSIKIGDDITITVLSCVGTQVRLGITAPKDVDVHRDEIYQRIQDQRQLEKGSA

Sequence | binding signal [%Rmax]
CCATCAAGGAACGATGGTTCGAAGG | 11.7 ± 0.382
CTGCCAGGATGGCGGAGTGAAATGG | 16.2 ± 1.37
AATGTCGCAGGATGCGATTCATCAG | 62.7 ± 2.27
TTCATCAGGATGATGAAAAGGAATAC | 80.5 ± 1.97
GGAATACAGGGACTAGGGAAAAAAT | 3.83 ± 1.08
GCAACAACACGGACACGTAGGATT | 3.78 ± 1.57

What follows are sequences tested against T1, RsmQ (assay: SPR (ReDCaT); 100 nM protein; HBS-EP+ (10 mM HEPES, 150 mM NaCl, 3 mM EDTA, 0.05% v/v Tween 20, pH 7.4), 20 C, Biacore 8K, ReDCaT SA chip; high values mean tight binding). Conditions: protein: recombinant; tags: C-terminal TEV site + 6xHis; chain copies: 2; ssDNA.

Sequence | binding signal [%Rmax]
CAGGAACGGACAGAGC | 6.27 ± 1.5
CAAGGAGACAGAGCAACAGGA | 3.14 ± 0.795
CAGGACAGGACAGAGC | 4.87 ± 0.902
CAGGAAAGGACAGAGCACGGA | 10.1 ± 0.715

Same assay, conditions: protein: recombinant; tags: C-terminal TEV site + 6xHis; chain copies: 2; structured_DNA

Sequence | binding signal [%Rmax]
CCGCGCCGGAAGCGCAGGAAC | 28.8 ± 0.617
CCGCGCACGGAAGCGCAAAC | 68.3 ± 0.752
CCGCGCAGGGAAGCGCAAAC | 106.2 ± 0.739
CCGCGCTCGGAAGCGCAAAC | 4.59 ± 0.514
CCGCGCCCGGAAGCGCAAAC | 7.21 ± 0.838
CCGCGCACGGAAGCGCAACGGAAC | 70 ± 0.746
CCGCGCACTGAAGCGCAAAC | 1.69 ± 0.298
CCGCGCAGGAAGCGCAAAC | 94.4 ± 1.28
CCGCGCACGAAGCGCAAAC | 24.9 ± 0.641
CCGCGCATGGAAGCGCAAAC | 113.5 ± 0.537

Each sequence was assayed against T2, RsmQ H43A (Pseudomonas fluorescens SBW25 plasmid …, UniProt UPI00015066B5 1-62, H43A) in the same assay as above. Conditions: protein: recombinant; tags: C-terminal TEV site + 6xHis; chain copies: 2; structured_DNA.
T2 sequence: T1 sequence with H43A

Sequence | binding signal [%Rmax]
CCGCGCCGGAAGCGCAGGAAC | 12.8 ± 0.157
CCGCGCACGGAAGCGCAAAC | 50.72 ± 0.382
CCGCGCACGGAAGCGCAACGGAAC | 51.14 ± 0.26
CCGCGCAGGAAGCGCAAAC | 43.9 ± 0.798

What follows are sequences tested against T3, RsmQ R44A (Pseudomonas fluorescens SBW25 plasmid …, UniProt UPI00015066B5 1-62, R44A) in the same assay as above. Conditions: protein: recombinant; tags: C-terminal TEV site + 6xHis; chain copies: 2; structured_DNA.
T3 sequence: T1 sequence with R44A

Sequence | binding signal [%Rmax]
CCGCGCCGGAAGCGCAGGAAC | 3.8 ± 0.253
CCGCGCACGGAAGCGCAAAC | 41.38 ± 0.372
CCGCGCACGGAAGCGCAACGGAAC | 38.8 ± 0.461
CCGCGCAGGAAGCGCAAAC | 22.1 ± 0.676

What follows are sequences tested against T4, RsmE (Pseudomonas fluorescens SBW25, UniProt A0ACA7PAD1 1-74) in the same assay as above. Conditions: protein: recombinant; tags: His tag (pET28a NdeI/XhoI); chain copies: 2; structured_DNA.
T4 sequence: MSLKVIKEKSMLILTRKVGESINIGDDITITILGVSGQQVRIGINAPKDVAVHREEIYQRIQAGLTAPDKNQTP

Sequence | binding signal [%Rmax]
CCGCGCACGGAAGCGCAAAC | -4.31 ± 0.212
CCGCGCAGGGAAGCGCAAAC | 47.5 ± 0.0552
CCGCGCATGGAAGCGCAAAC | 30.1 ± 0.204

What follows are sequences tested against T1, RsmQ (assay: SPR (ReDCaT); 100 nM protein, run beside RsmE; HBS-EP+ (10 mM HEPES, 150 mM NaCl, 3 mM EDTA, 0.05% v/v Tween 20, pH 7.4), 20 C, Biacore 8K, ReDCaT SA chip; high values mean tight binding). Conditions: protein: recombinant; tags: C-terminal TEV site + 6xHis; chain copies: 2; structured_DNA.

Sequence | binding signal [%Rmax]
CCGCGCACGGAAGCGCAAAC | 49.1 ± 0.724
CCGCGCAGGGAAGCGCAAAC | 90.1 ± 4.07
CCGCGCAGGAAGCGCAAAC | 98.6 ± 6.21
CCGCGCATGGAAGCGCAAAC | 107 ± 6.88
